In all, about 350,000 compounds went through this assay and about 700 (0.2%) were called active. Calls come from the whole dose curve; as a rule, active = well fitted inhibition curve with a large enough effect; inconclusive = small, poorly fitted or top-dose-only effect; inactive = flat fitted curve, though single readings scatter. Many of the other results were omitted from the sample, so actives are more common in it than they were.
Target: RecQ-like DNA helicase BLM (Homo sapiens) (UniProt P54132)
Sequence (P54132 whole entry, looked up): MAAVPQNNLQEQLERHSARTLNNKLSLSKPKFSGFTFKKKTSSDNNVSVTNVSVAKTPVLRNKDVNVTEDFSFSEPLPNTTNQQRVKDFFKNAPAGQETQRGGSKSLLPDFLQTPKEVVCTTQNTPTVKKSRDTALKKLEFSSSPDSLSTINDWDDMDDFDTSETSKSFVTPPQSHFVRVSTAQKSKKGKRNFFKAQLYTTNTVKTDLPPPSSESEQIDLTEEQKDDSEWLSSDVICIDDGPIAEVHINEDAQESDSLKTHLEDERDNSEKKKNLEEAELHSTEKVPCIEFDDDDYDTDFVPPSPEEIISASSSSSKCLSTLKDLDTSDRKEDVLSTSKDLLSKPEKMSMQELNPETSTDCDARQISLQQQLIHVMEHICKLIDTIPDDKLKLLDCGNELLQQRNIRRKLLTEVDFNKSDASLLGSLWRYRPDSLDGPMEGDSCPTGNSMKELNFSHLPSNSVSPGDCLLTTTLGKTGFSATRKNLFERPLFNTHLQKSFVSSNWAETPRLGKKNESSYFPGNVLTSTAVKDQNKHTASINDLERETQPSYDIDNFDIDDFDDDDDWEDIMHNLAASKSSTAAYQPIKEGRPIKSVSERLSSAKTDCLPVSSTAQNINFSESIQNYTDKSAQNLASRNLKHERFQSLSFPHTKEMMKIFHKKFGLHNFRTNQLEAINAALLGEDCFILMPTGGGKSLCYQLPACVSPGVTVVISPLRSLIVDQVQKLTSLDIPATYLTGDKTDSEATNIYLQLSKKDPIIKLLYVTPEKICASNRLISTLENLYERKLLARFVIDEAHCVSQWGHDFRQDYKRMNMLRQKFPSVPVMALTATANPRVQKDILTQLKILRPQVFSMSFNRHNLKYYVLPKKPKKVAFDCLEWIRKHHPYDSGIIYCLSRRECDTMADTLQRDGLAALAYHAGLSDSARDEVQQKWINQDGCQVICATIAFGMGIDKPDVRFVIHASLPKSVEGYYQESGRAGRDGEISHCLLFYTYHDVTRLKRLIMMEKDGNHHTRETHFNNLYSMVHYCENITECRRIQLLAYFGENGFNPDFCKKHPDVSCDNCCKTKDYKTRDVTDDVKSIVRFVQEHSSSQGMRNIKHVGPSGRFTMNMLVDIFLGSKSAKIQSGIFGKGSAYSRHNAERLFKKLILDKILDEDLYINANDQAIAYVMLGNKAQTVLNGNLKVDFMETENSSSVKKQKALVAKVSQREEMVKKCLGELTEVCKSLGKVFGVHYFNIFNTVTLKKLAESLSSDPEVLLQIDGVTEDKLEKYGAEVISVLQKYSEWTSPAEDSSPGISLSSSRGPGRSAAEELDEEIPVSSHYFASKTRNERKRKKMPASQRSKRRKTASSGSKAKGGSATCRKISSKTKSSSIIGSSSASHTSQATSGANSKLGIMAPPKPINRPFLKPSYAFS
Experiment: qHTS Assay for Inhibitors of Bloom's syndrome helicase (BLM); note: nearly all actives have a fitted effect of over 35% in size
Conditions: recombinant BLM DNA unwinding, fluorescence dequenching; series mostly up to 56.1 µM; activity change, negative = inhibition: at the top concentration
Text: Survival of cells and the faithful propagation of the genome depend on elaborate mechanisms of detecting and repairing DNA damage. Treatment of advanced cancer relies on radiation therapy or chemotherapy, which kill cancer cells by causing extensive DNA damage. It is often found, that cancer cells develop resistance to therapy through enhanced activity of DNA repair functions; this has led to an increased interest in developing drugs that interfere with DNA repair, which could sensitize cancer cells to conventional therapy.
This validation qHTS assay pertains to human BLM, which is important in resolving abnormal DNA structures formed during replication or homologous recombination. Shutting down the expression of BLM leads to chromosomal instability and higher radiation sensitivity in cultured cells.
The validation assay was a fluorescence quenching based kinetic qHTS for BLM Helicase DNA unwinding. The activity was measured as ATP-dependent separation of a 20-bp DNA duplex extended by 30-nt single-stranded tails (forked duplex). The forked DNA substrate was tagged with rhodamine fluorophore (carboxytetramethyl rhodamine, TAMRA) and BHQ-2 (Black Hole Quencher 2) dark quencher. Strand separation results in an increase in the fluorescence of TAMRA (excitation 525 nm, emission 598 nm). This substrate construct operates in a red-shifted region where very few compound library members have been noted to fluoresce (PubChem AIDs 593 and 594). An additional feature of the assay is the inclusion of 2.5 ug/ml poly (dIdC), to reduce interference by compounds such as DNA intercalators, a major source of false inhibitors.
Ian Hickson, University of Oxford
Opher Gileadi, Structural Genomics Consortium, University of Oxford
Screening Center PI: Austin, C.P.
Screening Center: NIH Chemical Genomics Center [NCGC]
Three uL of reaction buffer (25 mM Tris-HCl (pH 8.0), 5 mM NaCl, 2 mM MgCl2, 1mM DTT, 0.01% Tween- 20, and 2.5 ug/ml poly(dI-dC), including enzyme (50 nM BLM), were dispensed into a 1536-well Greiner black assay plate via solenoid-valve based nanoliter dispensers. Compounds (23 nl each in columns 5-48) and control (23 nl each in column 2 as dose-response) were transferred via a Kalypsys pintool equipped with a 1536-pin array. The plates were incubated for 15 min at room temperature, and then 1 ul of substrates (200 nM DNA and 2 mM ATP, final concentrations) was added to start the reaction. The plate was transferred into a ViewLux high-throughput CCD imager where the reaction progress was measured in a discontinuous kinetic mode (two reads spaced 2 hours apart, with intermediate room temperature incubation of the covered assay plate) by using standard red-fluorescence optics (excitation filter 525 nm, emission filter 598 nm). Enzyme-free and vehicle (DMSO) controls were included for signal normalization.
Potency is the fitted concentration of half-maximal effect.

Row | Structure (SMILES) | activity change, negative = inhibition | Potency
1 | N#Cc1cc(Br)c(O)c(Br)c1 | -1.65% (inactive) | –
2 | O=C1CCc2cccc3c2N1CC3 | 1.45% (inactive) | –
3 | COc1cccc(N2C(=O)NC(=O)/C(=C\c3ccc([N+](=O)[O-])s3)C2=O)c1 | -15.1% (inactive) | –
4 | C[C@H]1C/C=C/[C@@H]2[C@@H]3O[C@]3(C)[C@@H](C)[C@H]3[C@H](Cc4ccccc4)NC(=O)[C@]32OC(=O)O/C=C/[C@](C)(O)C1=O | 0.289% (inactive) | –
5 | C[C@]12O[C@H](C[C@@]1(O)C(=O)O)n1c3ccccc3c3c4c(c5c6ccccc6n2c5c31)CNC4=O | 4.13% (inactive) | –
6 | COC([CH2][Hg])CNC(=O)c1ccccc1OCC(=O)O (stereo not given) | 3.32% (inactive) | –
7 | O=C(OCC1O[C@@H](OC(=O)c2cc(O)c(O)c(O)c2)[C@@H](OC(=O)c2cc(O)c(O)c(O)c2)[C@@H](OC(=O)c2cc(O)c(O)c(O)c2)[C@@H]1OC(=O)c1cc(O)c(O)c(O)c1)c1cc(O)c(O)c(O)c1 (stereo not given in full) | – | 0.501 µM (active)
8 | CC[N+](C)(CC)CCC[n+]1c(-c2ccccc2)c2cc(N)ccc2c2ccc(N)cc21 | – | 5.01 µM (active)
9 | CCCCCCCCCCCCN=C(N)N | -12.6% (inactive) | –
10 | CC(C)(Cc1c[nH]c2ccc(Cl)cc12)NCCOc1ccccc1OCC1CC1 | -0.797% (inactive) | –
11 | CN(C)C[C@H]1CCCC[C@]1(O)c1cccc(O)c1 | -3.36% (inactive) | –
12 | COc1ccc(N2C(=O)/C(=C/c3ccco3)C(=O)NC2=S)cc1 | – | 12.6 µM (active)
13 | C[C@@H]1C[C@H]2CC[C@H](O2)[C@H](C)C(=O)O[C@@H](C)C[C@@H]2CC[C@@H](O2)[C@@H](C)C(=O)O[C@H](C)C[C@H]2CC[C@H](O2)[C@H](C)C(=O)O[C@@H](C)C[C@@H]2CC[C@@H](O2)[C@@H](C)C(=O)O1 | -1.93% (inactive) | –
14 | CCN(CC)c1nc(C)cc(OP(=S)(OC)OC)n1 | -6.05% (inactive) | –
15 | CC(=O)[O][Sn]([c]1ccccc1)([c]1ccccc1)[c]1ccccc1 | -1.25% (inactive) | –
